# High-throughput results as filed in PubChem BioAssay.
# Sampled rows, rich in hits. Any-hit rate of the full collection: about 8.2%.
# SW480 rerep = induces DNA re-replication in SW480 colon adenocarcinoma cells | SW480 DNA re-replication, Hoechst DNA content imaging, 48 h | Potency, µM (top dose mostly 46.1 µM), inactives show at the highest dose re-replication activation, usual class: activators | 1.8% of 340,000 active | AID 624297; note: % of control where 0% means no effect; nearly all actives have a fitted effect of over 55% in size
#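 Quantitative HTS format with DMSO vehicle controls; 48 hr drug incubation at 37 C, then 40 min Hoechst staining and scanning imager measurement at 405 nm excitation.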
# ELG1 repair inh = blocks ELG1-dependent DNA repair in HEK293T cells; HEK293T ELG1-luciferase reporter, luminescence, 16 h; DNA damage induced by 5-fluorouridine; Potency, µM (highest dose often 46.1 µM), without a hit: at the top dose activity change, negative = inhibition, hits mostly inhibitors; 2.3% of 330,000 active; AID 504467; note: % is set by controls: 0 for no effect and ±100 for the full control effect; nearly all actives have a fitted effect of over 55% in size
#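 DMSO vehicle served as the neutral condition. Each well held 2,000 cells given 5-fluorouridine plus compound; after 16 hr at 37 °C/5% CO2, ONE-Glo was added and luciferase measured 30 min later.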
# KB-3-1 cytotox = kills parental KB-3-1 adenocarcinoma cells | KB-3-1 viability, CellTiter-Glo ATP luminescence, 72 h | Potency, µM (titrated, usually from 46.1 µM), most hits filed as cytotoxic | 1.4% of 400,000 active | AID 1347075; note: % is set by controls: 0 for no effect and ±100 for the full control effect; nearly all actives have a fitted effect of over 60% in size
#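 Cytotoxicity in the drug-sensitive parental line KB-3-1 was scored as loss of CellTiter-Glo luminescence following 72 h incubation with compound. Values come from curve fitting of normalized concentration-response data.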
# MCF10A rereplic = induces DNA re-replication in MCF 10a normal breast cells; MCF 10A DNA re-replication, Hoechst nuclear intensity, 48 h; Potency, µM (titrated, usually from 46.1 µM), for inactives: at the top dose activity, positive = re-replication, hits mostly activators; 2.9% of 350,000 active; note: % of control where 0% means no effect; nearly all actives have a fitted effect of over 50% in size
# KB-V1 cytotox = KB-V1 MDR subline cytotoxicity. 3.4% of 400,000 active. AID 1347076. Potency, µM (top dose mostly 46.1 µM), usual class: cytotoxic. KB-V1 MDR cells viability, CellTiter-Glo, 72 h; note: % is set by controls: 0 for no effect and ±100 for the full control effect; nearly all actives have a fitted effect of over 60% in size
#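 qHTS viability screen in drug-selected KB-V1 MDR cells: 72 h compound treatment at 37 degrees C, ATP luminescence end point.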
# * hit, by the source's call; i = inactive; ? = inconclusive; . = no result given. Calls come from the whole dose curve; as a rule, active = well fitted curve in the direction sought with a large enough effect; inconclusive = small, poorly fitted or top-dose-only effect, or another doubt; inactive = no such curve, though single readings can be large; an effect the other way counts as inactive or inconclusive. Potency is the fitted concentration of half-maximal effect.
SMILES,SW480 rerep,ELG1 repair inh,KB-3-1 cytotox,MCF10A rereplic,KB-V1 cytotox
Cc1ccc(-n2c(=O)c3c(c4cc(C)ccc4n3C)n(CC(=O)N3CCCC3)c2=O)cc1,.,.,?,.,i
OC[C@@H]1CN(Cc2ccco2)C[C@H](n2cnc3c(N4CCN(c5ccccc5)CC4)ncnc32)O1,.,.,i,.,i
CCn1ccc(C(=O)Nc2ccc3c(c2)CCC3)n1,-6%,?,i,9%,i
Cc1nc(NCCc2ccc(S(N)(=O)=O)cc2)c2c(C)c(C)sc2n1,3%,13µM*,?,9%,i
CC(C)(C)OC(=O)N1CCC(c2nnc(SCc3ccccc3F)o2)CC1,.,.,i,.,?
CC(C)(C)OC(=O)NCCCC[C@H](NC(=O)c1[nH]cnc1C(=O)Nc1ccc(CNC(=O)OC(C)(C)C)cc1)C(=O)OC(C)(C)C,-6%,?,i,4.1µM*,i
CC1CCN(C(=O)CCCOc2cc(=O)n(C)c3ccccc23)CC1,-16%,?,i,15%,?
O=C(NCCc1nc2ccccc2[nH]1)c1ccc(F)cc1,3%,12%,?,1%,12µM*
CN(C)c1ccc(C2C=Cc3ccccc32)c2ccccc12 (stereo unspecified),.,.,i,.,i
Cc1cc(C)n2nc(SCC3COc4ccccc4O3)nc2n1 (stereo unspecified),5%,?,i,0%,23µM*
c1ccc(-c2nc(NCc3ccco3)c3oc4ccccc4c3n2)cc1,3%,-17%,i,16µM*,?
Cc1ccc(N2CCN(S(=O)(=O)c3ccc4c(c3)NC(=O)C(C)C(=O)N4)CC2C)cc1 (stereo unspecified),9%,?,?,14%,i
CCN(C(=O)CCc1nc(-c2ccc(OC)cc2)no1)c1cc(OC)ccc1OC,0%,16µM*,?,-14%,16µM*
COc1ccc(CCn2c(=N)c(C(=O)NCCN3CCOCC3)cc3c(=O)n4cccc(C)c4nc32)cc1OC,16µM*,?,i,?,i
S=C(c1cccs1)N1CCN(c2ccccc2)CC1,-6%,.,i,4%,i
Cc1ccccc1/C=C1\CCCc2ccccc2C1=O,18%,?,i,?,i
O=C(CCNS(=O)(=O)c1ccc(OC(F)(F)F)cc1)N1CCN(C/C=C/c2ccccc2)CC1,2%,-20%,?,?,6.5µM*
O=C(NNC(=O)c1cccnc1SCc1cccc([N+](=O)[O-])c1)c1cccnc1,-7%,?,i,1%,?
C=CCn1c(SCC(=O)N2CCOCC2)nc2sc(CC)cc2c1=O,-6%,?,i,-5%,4.6µM*
CCN(CC)CCNC(=O)Cc1nn(Cc2ccccc2)c(=O)c2ccccc12,2.3µM*,-7%,i,175%,i
CCC[C@H]1CN(Cc2cccnc2)C(=O)[C@@H]1CC(=O)Nc1ccc(Br)cc1,.,.,i,.,?
Cc1ccc(CCNS(=O)(=O)c2ccc3c(c2)C(C(C)C)C(=O)N3)cc1 (stereo unspecified),.,.,i,.,i
O=C(O)C1CCN(c2nc(-c3ccccc3)c3cc(Br)ccc3n2)CC1,1%,24%,i,23µM*,i
CC(OC(=O)c1ccc2c(c1)S(=O)(=O)c1ccccc1C2=O)C(N)=O (stereo unspecified),-9%,4%,i,21%,i
CCN(CC)CCN1C(=O)C(O)=C(C(C)=O)C1c1ccccc1[N+](=O)[O-] (stereo unspecified),?,-10%,i,21µM*,?
SMILES,SW480 rerep,ELG1 repair inh,KB-3-1 cytotox,MCF10A rereplic,KB-V1 cytotox
CC1(C)C(O)=C(c2nc3ccccc3[nH]2)C(=N)N1c1ccccc1,9.2µM*,2%,?,?,?
CCOC(=O)c1nn(-c2ccc(OCC)cc2)c2nc(CC(C)C)c(C#N)c(=O)n12,4%,0%,i,-1%,?
C=CCn1c(O)c(N=NC(=O)CNC(=O)c2ccco2)c2ccccc21,16µM*,7%,?,18µM*,?
Cn1c(=NC(=O)c2ccc(F)cc2)sc2cc(Br)ccc21,.,.,i,.,?
CC(C)(CC(=O)OCC(=O)Nc1ccc(F)c(Cl)c1)CC1=NS(=O)(=O)c2ccccc2N1,.,.,i,.,i
COc1ccc(S(=O)(=O)N2CCOC2CNC(=O)C(=O)NCCc2c[nH]c3ccccc23)cc1 (stereo unspecified),0%,?,?,4%,i
COc1ccc2nc(SCC(=O)N(C)C3CCCCC3)[nH]c2c1,2%,19%,i,0%,21µM*
Cc1cccc(C)c1OCC(O)CNS(=O)(=O)c1ccccc1C(=O)N1CCCCC1 (stereo unspecified),0%,16µM*,i,10%,4.6µM*
CCOC(=O)c1ccc(NC(=O)Nc2nncs2)cc1,.,.,?,.,0.33µM*
CSc1nc2c(c(=O)n1Cc1ccccc1)SC(C)C2 (stereo unspecified),?,2%,i,7%,?
Cc1ccc(CNC(=O)CSCc2nc(-c3cccc(C)c3)oc2C)cc1,.,.,?,.,i
CCCc1nc2c(s1)CCc1onc(-c3ccc(OC)cc3)c1-2,-2%,.,i,8.2µM*,i
Cc1c(C)n(CCc2ccccc2)c2ncnc(NCCCN(C)C)c12,?,?,i,?,i
CC(C)CNC(=O)COC(=O)c1c2c(nc3ccccc13)/C(=C/c1cccs1)CC2,3.7µM*,?,i,3.3µM*,?
CC(C)[C@H]1COCCS(=O)(=O)N1Cc1cccc(Cl)c1,-5%,0%,i,8%,?
Cc1ccc(-c2nnn(CC(=O)N(c3ccccc3)C(C(=O)NCC3CCCO3)c3ccc(Cl)cc3)n2)cc1 (stereo unspecified),2%,7%,i,18µM*,i
Cc1nc2c3cc(F)ccc3n(Cc3ccccc3F)c2s1,?,?,?,105%,?
COc1ccccc1CNC(=O)Cn1ncn2c(cc3sccc32)c1=O,.,.,i,.,i
COC(=O)c1cc(NS(=O)(=O)c2ccc3c(c2)OCCO3)ccc1Cl,.,.,i,.,?
O=[N+]([O-])c1ccc(O)c(/C=N/Nc2nc3ccccc3[nH]2)c1,23%,?,?,8.2µM*,?
